Structures are written as SMILES. Activity calls are given as the source filed them. The calls were made as follows: active = hit-call score of the fitted dose curve at least 0.9, where 1 is the maximum; inactive = score below 0.9.

Common to all, as to settings: mRNA level, 48 h; actives raise or lower the signal
Read-out in one test: CYP2C9 (gene 1559)
The experiment in a line: LTEA_HepaRG_CYP2C9: Life Technologies and Expression Analysis (LTEA) Assay for CYP2C9 using HepaRG (AID 2283484). The method in brief: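 Differentiated human HepaRG cells were exposed 48 h in serum-free induction medium to eight half-log concentrations up to 100 uM in 0.5% DMSO. CYP2C9 mRNA was measured by qRT-PCR, normalized to ACTB, GAPDH and POLR2A, and fitted bidirectionally against DMSO.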

Read-out in a further test: CYP2E1 (gene 1571)
The experiment in a line: LTEA_HepaRG_CYP2E1: Life Technologies and Expression Analysis (LTEA) Assay for CYP2E1 using HepaRG (AID 2283485). The essentials: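 Differentiated HepaRG cells were treated in duplicate for 48 h with chemicals in 0.5% DMSO, from 100 uM downward in half-log dilutions. RNA was then analysed by qRT-PCR for CYP2E1 induction or loss.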

Read-out in a further test: CYP4A11 (gene 1579)
The test can be described thus: LTEA_HepaRG_CYP4A11: Life Technologies and Expression Analysis (LTEA) Assay for CYP4A11 using HepaRG (AID 2283486). The essentials:
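Differentiated HepaRG cells, 48 h after plating, exposed in duplicate for 48 h to 8 half-log concentrations up to 100 uM in 0.5% DMSO in serum-free induction medium. CYP4A11 mRNA measured by TaqMan qRT-PCR, normalized to ACTB, GAPDH and POLR2A.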

Read-out in test [1]: Cytochrome P450 3A4 (Homo sapiens) (UniProt P08684)
The experiment in a line: LTEA_HepaRG_CYP3A4: Life Technologies and Expression Analysis (LTEA) Assay for CYP3A4 using HepaRG (AID 2283487). The essentials:
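In a human hepatic line (HepaRG), duplicate wells were treated 48 h with up to 100 uM chemical in half-log dilutions. Endpoint: CYP3A4 mRNA induction or loss relative to 0.5% DMSO vehicle, by qRT-PCR.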

Read-out in test [2]: DNA damage-inducible transcript 3 (DDIT3), DDIT3 (gene 1649)
The experiment in a line: LTEA_HepaRG_DDIT3: Life Technologies and Expression Analysis (LTEA) Assay for DNA damage-inducible transcript 3 (DDIT3) using HepaRG (AID 2283488). The method in brief: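 Changes in DDIT3 transcript, in either direction relative to 0.5% DMSO vehicle, were quantified by TaqMan qRT-PCR after 48 h chemical exposure of HepaRG cells at 8 concentrations, maximum 100 uM.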

Read-out in test [3]: Pro-epidermal growth factor (Homo sapiens) (UniProt P01133)
The test can be described thus: LTEA_HepaRG_EGF: Life Technologies and Expression Analysis (LTEA) Assay for Epidermal growth factor (EGF) using HepaRG (AID 2283489). The method in brief: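 HepaRG cells (~100,000/well, 48 h pre-culture) exposed in duplicate for 48 h in serum-free induction medium to 8 half-log concentrations up to 100 uM in 0.5% DMSO. EGF mRNA by qRT-PCR, normalized to ACTB/GAPDH/POLR2A; bidirectional fit versus DMSO.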

Read-out in test [4]: Early growth response protein 1 (EGR1) transcription factor, EGR1 (gene 1958)
The test can be described thus: LTEA_HepaRG_EGR1: Life Technologies and Expression Analysis (LTEA) Assay for Early growth response protein 1 (EGR1) transcription factor using HepaRG (AID 2283490). The essentials: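 Differentiated human HepaRG cells in serum-free induction medium were exposed in duplicate for 48 h to eight concentrations (top 100 uM, half-log steps) in 0.5% DMSO. EGR1 mRNA was quantified by qRT-PCR, normalized to ACTB, GAPDH and POLR2A, and fitted bidirectionally versus DMSO.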

Read-out in test [5]: Ezrin (EZR), EZR (gene 7430)
The experiment in a line: LTEA_HepaRG_EZR: Life Technologies and Expression Analysis (LTEA) Assay for Ezrin (EZR) using HepaRG (AID 2283491). The essentials: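 Gain or loss of EZR mRNA is scored relative to 0.5% DMSO in human HepaRG cultures treated 48 h with test chemicals in duplicate, eight half-log concentrations from 100 uM.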

Read-out in test [6]: Cytochrome P450 3A7 (Homo sapiens) (UniProt P24462)
The experiment in a line: LTEA_HepaRG_CYP3A7: Life Technologies and Expression Analysis (LTEA) Assay for CYP3A7 using HepaRG (AID 2283492). The essentials:
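Differentiated HepaRG cells in serum-free induction medium exposed 48 h in duplicate to 8-point half-log series from 100 uM top in 0.5% DMSO. CYP3A7 mRNA by qRT-PCR, normalized to ACTB/GAPDH/POLR2A, bidirectional fit versus DMSO.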

Read-out in the next test: CYP3A5 (gene 1577)
The experiment in a line: LTEA_HepaRG_CYP3A5: Life Technologies and Expression Analysis (LTEA) Assay for CYP3A5 using HepaRG (AID 2283493). The essentials: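 mRNA induction or loss of CYP3A5 assessed in HepaRG after 48 h dosing, 100 uM top concentration, duplicate wells; TaqMan qRT-PCR with ACTB, GAPDH, POLR2A normalization; 0.5% DMSO as negative control.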

Cytochrome P450 3A4 (Homo sapiens), sequence (P08684 whole entry, looked up): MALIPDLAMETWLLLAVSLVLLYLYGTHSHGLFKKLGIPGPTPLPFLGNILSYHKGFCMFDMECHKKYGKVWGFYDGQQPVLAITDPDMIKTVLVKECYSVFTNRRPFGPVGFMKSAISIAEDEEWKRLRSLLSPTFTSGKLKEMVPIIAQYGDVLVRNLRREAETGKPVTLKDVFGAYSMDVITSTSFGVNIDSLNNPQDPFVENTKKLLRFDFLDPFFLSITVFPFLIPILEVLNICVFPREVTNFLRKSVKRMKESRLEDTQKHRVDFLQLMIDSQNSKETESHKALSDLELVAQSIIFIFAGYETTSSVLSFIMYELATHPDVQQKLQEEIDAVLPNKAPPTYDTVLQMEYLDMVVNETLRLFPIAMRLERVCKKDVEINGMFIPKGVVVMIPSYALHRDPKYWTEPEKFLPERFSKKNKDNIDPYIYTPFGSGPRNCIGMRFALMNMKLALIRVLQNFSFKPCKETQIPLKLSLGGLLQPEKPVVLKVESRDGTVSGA
Cytochrome P450 3A7 (Homo sapiens), sequence (P24462 whole entry, looked up): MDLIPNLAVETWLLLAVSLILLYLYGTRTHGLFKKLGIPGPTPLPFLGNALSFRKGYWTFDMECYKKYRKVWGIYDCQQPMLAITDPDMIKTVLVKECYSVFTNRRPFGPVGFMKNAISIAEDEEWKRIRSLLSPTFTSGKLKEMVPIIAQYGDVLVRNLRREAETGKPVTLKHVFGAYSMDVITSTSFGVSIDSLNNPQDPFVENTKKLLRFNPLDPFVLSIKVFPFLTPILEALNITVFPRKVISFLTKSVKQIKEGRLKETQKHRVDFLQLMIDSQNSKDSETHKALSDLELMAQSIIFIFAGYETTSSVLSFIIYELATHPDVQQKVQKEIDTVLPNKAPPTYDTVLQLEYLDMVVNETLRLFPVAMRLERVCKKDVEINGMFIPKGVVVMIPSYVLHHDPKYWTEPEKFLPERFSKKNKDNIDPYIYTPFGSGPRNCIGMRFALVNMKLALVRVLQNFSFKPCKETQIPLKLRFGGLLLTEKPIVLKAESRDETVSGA

The AC50 is the concentration giving half of the maximal activity seen. Regarding `CC(C)(C)[C@@H](O)[C@@H](Cc1ccc(Cl)cc1)n1cncn1`, the molecule was called inactive (with CYP2C9 (gene 1559); in test [2]; in test [3]; in test [4]; in test [5]; with CYP3A5 (gene 1577)). In addition, the AC50 with CYP2E1 (gene 1571) was 50 µM (active); with CYP4A11 (gene 1579) it was 50 µM (active); in [1] it was 7.74 µM (active); in test [6] it was 5.85 µM (active).
As to `O=C(c1ccc(O)cc1O)c1ccc(O)cc1O`, the molecule was called inactive (with CYP2C9 (gene 1559); with CYP2E1 (gene 1571); with CYP4A11 (gene 1579); in test [1]; in test [2]; in [3]). Further, the molecule was called inactive (in test [4]; in test [5]; in test [6]; with CYP3A5 (gene 1577)).
Take `CCOC(=O)COc1cc(-n2ncc(C(F)(F)F)c(C)c2=O)c(F)cc1Cl`: the molecule was called inactive (in the test with CYP2C9 (gene 1559); with CYP2E1 (gene 1571); with CYP4A11 (gene 1579); in test [2]; in [3]; in [4]). The molecule was classed as inactive (in [5]; with CYP3A5 (gene 1577)). Moreover, the AC50 is 50 µM (active) in test [1] and 28.9 µM (active) in [6].
`C[C@]12CC[C@@H]3c4ccc(O)cc4C[C@@H](CCCCCCCCCS(=O)CCCC(F)(F)C(F)(F)F)[C@H]3[C@@H]1CC[C@@H]2O` (stereo not given in full): the AC50 was 28.7 µM (active) with CYP2C9 (gene 1559); 20.2 µM (active) with CYP2E1 (gene 1571); 30.9 µM (active) with CYP4A11 (gene 1579); 31.1 µM (active) in test [1]; 9.92 µM (active) in [2]; 0.0848 µM (active) in test [3]. Moreover, the AC50 in [4] is 0.119 µM (active); in test [6], 24.9 µM (active); with CYP3A5 (gene 1577), 15.7 µM (active). The call in test [5] was inactive.
As for `CCCCOC(=O)C(C)Oc1ccc(Oc2ccc(C(F)(F)F)cn2)cc1` (stereo not given), the call (in the test with CYP2C9 (gene 1559); with CYP2E1 (gene 1571); with CYP4A11 (gene 1579); in test [1]; in [2]; in test [3]) was inactive. Further, the result (in [4]; in test [5]; in [6]; in the test with CYP3A5 (gene 1577)) was inactive.
In the case of `O=C(O)c1ccccc1`, the molecule was classed as inactive (with CYP2C9 (gene 1559); in the test with CYP2E1 (gene 1571); with CYP4A11 (gene 1579); in test [1]; in test [2]; in test [3]). The outcome (in test [4]; in [5]; in test [6]; with CYP3A5 (gene 1577)) was inactive.
In the case of `CCCCOC(=O)[C@@H](C)Oc1ccc(Oc2ccc(C(F)(F)F)cn2)cc1`, the molecule was classed as inactive (with CYP2C9 (gene 1559); with CYP4A11 (gene 1579); in test [1]; in test [2]; in [3]; in test [4]). Moreover, the result (in test [5]; in [6]; with CYP3A5 (gene 1577)) was inactive. Further, in the test with CYP2E1 (gene 1571), the AC50 was 17 µM (active).
Turning to `CCN(Cc1c(F)cccc1Cl)c1c([N+](=O)[O-])cc(C(F)(F)F)cc1[N+](=O)[O-]`, the call (with CYP2C9 (gene 1559); in [2]; in [4]; in [5]; in [6]; in the test with CYP3A5 (gene 1577)) was inactive. Besides, the AC50 is 40.9 µM (active) with CYP2E1 (gene 1571), 36.3 µM (active) in the test with CYP4A11 (gene 1579), 8.01 µM (active) in [1] and 14 µM (active) in test [3].
Turning to `OB(O)O`, the molecule was classed as inactive (with CYP2C9 (gene 1559); in the test with CYP2E1 (gene 1571); with CYP4A11 (gene 1579); in [1]; in test [2]; in [3]). The molecule was classed as inactive (in test [4]; in test [5]; in [6]; in the test with CYP3A5 (gene 1577)).
In the case of `CCSC(=O)N(CC(C)C)CC(C)C`, the call (in the test with CYP2C9 (gene 1559); with CYP2E1 (gene 1571); in the test with CYP4A11 (gene 1579); in test [1]; in [2]; in [3]) was inactive. For the same molecule, the molecule was classed as inactive (in test [4]; in test [5]; in [6]; in the test with CYP3A5 (gene 1577)).
`CC(C)CCCCCCc1ccc(O)cc1`: the call (with CYP2C9 (gene 1559); with CYP2E1 (gene 1571); in the test with CYP4A11 (gene 1579); in test [2]; in [3]; in [4]) was inactive. In addition, the molecule was called inactive (in test [5]; in test [6]; in the test with CYP3A5 (gene 1577)). In addition, in test [1], the AC50 is 50 µM (active).
As for `CC(=O)[C@H]1CC[C@H]2[C@@H]3CCC4=CC(=O)CC[C@]4(C)[C@H]3CC[C@]12C`, the AC50 with CYP2C9 (gene 1559) was 38.5 µM (active); with CYP2E1 (gene 1571) it was 25.7 µM (active); in the test with CYP4A11 (gene 1579) it was 31.1 µM (active); in test [1] it was 36 µM (active); in test [2] it was 27.2 µM (active); in test [3], 82 µM (active). Also, the AC50 was 50 µM (active) in [4], 30.1 µM (active) in [6] and 84.6 µM (active) with CYP3A5 (gene 1577). Besides, the molecule was classed as inactive in test [5].
For the molecule `CCOC(=O)C(C)Oc1ccc(Oc2cnc3cc(Cl)ccc3n2)cc1` (stereo not given), the molecule was called inactive (with CYP2C9 (gene 1559); in test [1]; in test [2]; in [3]; in [4]; in test [5]). The AC50 was 20 µM (active) in the test with CYP2E1 (gene 1571), 43 µM (active) with CYP4A11 (gene 1579), 0.571 µM (active) in [6] and 0.628 µM (active) in the test with CYP3A5 (gene 1577).

Values taken from PubChem BioAssay (EPA / NIEHS).
